{"source": "ChEMBL document CHEMBL1157539", "about": "“Thousands of chemical starting points for antimalarial lead identification” (Nature, 2010)"}
{"tested_on": "Plasmodium falciparum", "test": "GSK_TCMDC: Inhibition of Plasmodium falciparum Dd2 in whole red blood cells, using parasite LDH activity as an index of growth. Test compounds present at 2uM", "type": "functional", "units": {"Inhibition": "%"}}
{"smiles": "COc1cc2ccccc2c(OC)c1CNCCCCCCNCc1c(OC)cc2ccccc2c1OC.CS(=O)(=O)O", "Inhibition": 91}
{"smiles": "O=C(Nc1ccc(-c2cccc(-c3nc4ccccc4[nH]3)c2)cc1)c1cnn2cccnc12", "Inhibition": 36}
{"smiles": "COc1ccc(CNc2nc(NCCc3ccccc3)c3cc(OC)c(OC)cc3n2)cc1OC", "Inhibition": 100}
{"smiles": "COc1ccc(CCN2CCC(Nc3nc4ccccc4n3CCc3ccc(OC)cc3)CC2)cc1.Cl", "Inhibition": 88}
{"smiles": "COc1cccc2c(N/N=C/c3cccc([N+](=O)[O-])c3)ccnc12", "Inhibition": 47}
{"smiles": "Nc1ncnc2nc(-c3ccc(F)cc3)cc(-c3ccc(NC(=O)c4ccccc4)cc3)c12", "Inhibition": 97}
{"smiles": "Cc1ccc(Cn2c(N3CCC(C(=O)NCc4ccccn4)CC3)nc3ccccc32)cc1", "Inhibition": 99}
{"smiles": "O=C(Nc1cccc(-c2cccc(F)c2)c1)C1CCN(Cc2ccc(O)cc2)CC1", "Inhibition": 2}
{"smiles": "Cn1ncc2ccc(Nc3nccc(-c4ccc5c(c4)c(N)nn5C)n3)cc21", "Inhibition": 96}
{"smiles": "O=C(Nc1cccc(-c2cccc(-c3nc4cc(C(F)(F)F)ccc4[nH]3)c2)c1)Nc1ccc(F)c(F)c1F", "Inhibition": 100}
{"smiles": "O=C(Nc1ccc(Oc2ccc(OC(F)(F)F)cc2)cc1)c1ccco1", "Inhibition": 71}
{"smiles": "CC(C)NC(=O)c1cccc(-c2ccc(OCCN3CCCC3c3cc4ccccc4[nH]3)cc2)c1", "note": "(stereo not drawn)", "Inhibition": 34}
{"smiles": "Cc1nc2nc(N)nc(N)c2c(C)c1Cc1ccccc1Br.Cl", "Inhibition": 2}
{"smiles": "O=C(N[C@@H](CC1CCCCC1)C(=O)NCCN1CCCCC1)c1ccc(O)c(-c2cccc(C(F)(F)F)c2)c1", "Inhibition": 97}
{"smiles": "O=C(Nc1cccc(CN2CCCN(Cc3ncc[nH]3)CC2)c1)c1ccc(Cl)c(Cl)c1.O=C(O)C(F)(F)F", "Inhibition": 16}
{"smiles": "Cn1c(N)c(C(=O)CSc2ncc(-c3ccc(F)cc3)n2Cc2ccccc2)c(=O)n(C)c1=O", "Inhibition": 66}
{"smiles": "CN(C)CC(=O)Nc1ccc(Nc2nccc(NCC(O)c3ccccc3)n2)cc1", "note": "(stereo not drawn)", "Inhibition": 2}
{"smiles": "Cl.N#CCc1ccc(Nc2nccc(Nc3ccc(Oc4ccccc4)cc3)n2)cc1", "Inhibition": 47}
{"smiles": "OCc1c(Cl)cc(Cl)cc1CNCCCNc1nc2ccccc2[nH]1", "Inhibition": 2}
{"smiles": "O=C(NC1CCCCN(Cc2ccc3c(c2)OCCO3)C1)c1cc(-c2ccccc2F)cs1.O=C(O)C(F)(F)F", "note": "(stereo not drawn)", "Inhibition": 19}
{"smiles": "COc1ccc(NC(=O)CSc2nc(-c3ccccc3Cl)ns2)cc1", "Inhibition": 75}
{"smiles": "COc1ccc2nc(-c3ccccc3)cc(NCCN(C)C)c2c1", "Inhibition": 23}
{"smiles": "CCc1ccc(S(=O)(=O)Nc2cccc(CCN3CCC(N4CCCCC4)CC3)c2)cc1", "Inhibition": 20}
{"smiles": "CC(C)CSc1cc(C(=O)Nc2cc(Cl)ccc2O)ccn1", "Inhibition": 34}
{"smiles": "CN1CCN(CCCN(Cc2cccc(-c3ccc(CNC4CCCC4)cc3)c2)C(=O)CCC2CCCC2)CC1.O=C(O)C(F)(F)F", "Inhibition": 84}
{"smiles": "O=C(Nc1cccnc1)c1cc(-c2cc(Cl)ccc2O)n[nH]1", "Inhibition": 85}
{"smiles": "c1cc(Cc2ccc(Nc3c4ccccc4nc4ccccc34)cc2)cc(Nc2c3ccccc3nc3ccccc23)c1", "Inhibition": 100}
{"smiles": "N#Cc1cnc(Nc2ccc(Oc3ccccc3)cc2)nc1Nc1cccc(S(N)(=O)=O)c1", "Inhibition": 86}
{"smiles": "O=C(O)C(F)(F)F.O=C(c1ccccc1)N(Cc1ccccc1-c1ccc(CNCCc2ccccc2)cc1)C1CCN(Cc2ccccc2)CC1", "Inhibition": 69}
{"smiles": "Cc1cc(OCCCN2CCCCC2)ccc1NC(=O)COc1ccc(Cl)cc1C(=O)c1cc(Cl)cc(C#N)c1", "Inhibition": 16}
{"smiles": "CC(C)NCc1ccc(-c2ccc(-c3nc4cc(C(F)(F)F)ccc4[nH]3)s2)cc1.O=C(O)C(F)(F)F", "Inhibition": 94}
{"smiles": "CNCCNCc1ccc(-c2ccc(-c3nc4cccc(C)c4[nH]3)cc2)cc1.O=C(O)C(F)(F)F", "Inhibition": 79}
{"smiles": "O=C(Cn1cnc2c(nnn2Cc2ccccc2F)c1=O)Nc1ccc2c(c1)OCCO2", "Inhibition": 1}
{"smiles": "O=C(Nc1cncc(NC(=O)c2ccc(Cl)c(Cl)c2)c1)c1ccc(Cl)c(Cl)c1", "Inhibition": 70}
{"smiles": "O=C(N[C@@H](Cc1ccccc1)C(=O)NC1CCCCC1)c1ccc(O)c(-c2ccc(Cl)c(Cl)c2)c1", "Inhibition": 99}
{"smiles": "CC(C)COc1ccc(Cl)cc1Cc1nc(-c2nc3ccc(N4CCN(C)CC4)nc3[nH]2)cs1.Cl", "Inhibition": 27}
{"smiles": "CN(C)CCOc1cc(O)c2c(c1)OC(C)(C)C=C2c1cccs1", "Inhibition": 10}
{"smiles": "CO/N=C(\\C)c1ccc2c(c1)CCN(CCC1CCC(NC(=O)/C=C/c3ccc(F)cc3)CC1)CC2.Cl", "note": "(stereo not drawn)", "Inhibition": 15}
{"smiles": "CCOc1cc(CC)ccc1C1CCN(CCN2CCC(CNC(=O)c3ccc(-c4ccc(C#N)cc4)cc3)CC2)CC1", "Inhibition": 100}
{"tested_on": "HepG2", "test": "GSK_TCMDC: Percent inhibition of human HepG2 cell line. Test compounds present at 10uM.", "type": "functional", "units": {"Inhibition": "%"}}
{"smiles": "COc1cc2ccccc2c(OC)c1CNCCCCCCNCc1c(OC)cc2ccccc2c1OC.CS(=O)(=O)O", "Inhibition": 100}
{"smiles": "O=C(Nc1ccc(-c2cccc(-c3nc4ccccc4[nH]3)c2)cc1)c1cnn2cccnc12", "Inhibition": 64}
{"smiles": "COc1ccc(CNc2nc(NCCc3ccccc3)c3cc(OC)c(OC)cc3n2)cc1OC", "Inhibition": 48}
{"smiles": "COc1ccc(CCN2CCC(Nc3nc4ccccc4n3CCc3ccc(OC)cc3)CC2)cc1.Cl", "Inhibition": 34}
{"smiles": "COc1cccc2c(N/N=C/c3cccc([N+](=O)[O-])c3)ccnc12", "Inhibition": 12}
{"smiles": "Nc1ncnc2nc(-c3ccc(F)cc3)cc(-c3ccc(NC(=O)c4ccccc4)cc3)c12", "Inhibition": 0}
{"smiles": "Cc1ccc(Cn2c(N3CCC(C(=O)NCc4ccccn4)CC3)nc3ccccc32)cc1", "Inhibition": 0}
{"smiles": "O=C(Nc1cccc(-c2cccc(F)c2)c1)C1CCN(Cc2ccc(O)cc2)CC1", "Inhibition": 13}
{"smiles": "Cn1ncc2ccc(Nc3nccc(-c4ccc5c(c4)c(N)nn5C)n3)cc21", "Inhibition": 48}
{"smiles": "O=C(Nc1cccc(-c2cccc(-c3nc4cc(C(F)(F)F)ccc4[nH]3)c2)c1)Nc1ccc(F)c(F)c1F", "Inhibition": 71}
{"smiles": "O=C(Nc1ccc(Oc2ccc(OC(F)(F)F)cc2)cc1)c1ccco1", "Inhibition": 5}
{"smiles": "CC(C)NC(=O)c1cccc(-c2ccc(OCCN3CCCC3c3cc4ccccc4[nH]3)cc2)c1", "note": "(stereo not drawn)", "Inhibition": 25}
{"smiles": "Cc1nc2nc(N)nc(N)c2c(C)c1Cc1ccccc1Br.Cl", "Inhibition": 65}
{"smiles": "O=C(N[C@@H](CC1CCCCC1)C(=O)NCCN1CCCCC1)c1ccc(O)c(-c2cccc(C(F)(F)F)c2)c1", "Inhibition": 0}
{"smiles": "O=C(Nc1cccc(CN2CCCN(Cc3ncc[nH]3)CC2)c1)c1ccc(Cl)c(Cl)c1.O=C(O)C(F)(F)F", "Inhibition": 8}
{"smiles": "Cn1c(N)c(C(=O)CSc2ncc(-c3ccc(F)cc3)n2Cc2ccccc2)c(=O)n(C)c1=O", "Inhibition": 11}
{"smiles": "CN(C)CC(=O)Nc1ccc(Nc2nccc(NCC(O)c3ccccc3)n2)cc1", "note": "(stereo not drawn)", "Inhibition": 0}
{"smiles": "Cl.N#CCc1ccc(Nc2nccc(Nc3ccc(Oc4ccccc4)cc3)n2)cc1", "Inhibition": 0}
{"smiles": "OCc1c(Cl)cc(Cl)cc1CNCCCNc1nc2ccccc2[nH]1", "Inhibition": 0}
{"smiles": "O=C(NC1CCCCN(Cc2ccc3c(c2)OCCO3)C1)c1cc(-c2ccccc2F)cs1.O=C(O)C(F)(F)F", "note": "(stereo not drawn)", "Inhibition": 8}
{"smiles": "COc1ccc(NC(=O)CSc2nc(-c3ccccc3Cl)ns2)cc1", "Inhibition": 11}
{"smiles": "COc1ccc2nc(-c3ccccc3)cc(NCCN(C)C)c2c1", "Inhibition": 0}
{"smiles": "CCc1ccc(S(=O)(=O)Nc2cccc(CCN3CCC(N4CCCCC4)CC3)c2)cc1", "Inhibition": 21}
{"smiles": "CC(C)CSc1cc(C(=O)Nc2cc(Cl)ccc2O)ccn1", "Inhibition": 36}
{"smiles": "CN1CCN(CCCN(Cc2cccc(-c3ccc(CNC4CCCC4)cc3)c2)C(=O)CCC2CCCC2)CC1.O=C(O)C(F)(F)F", "Inhibition": 16}
{"smiles": "O=C(Nc1cccnc1)c1cc(-c2cc(Cl)ccc2O)n[nH]1", "Inhibition": 7}
{"smiles": "c1cc(Cc2ccc(Nc3c4ccccc4nc4ccccc34)cc2)cc(Nc2c3ccccc3nc3ccccc23)c1", "Inhibition": 91}
{"smiles": "N#Cc1cnc(Nc2ccc(Oc3ccccc3)cc2)nc1Nc1cccc(S(N)(=O)=O)c1", "Inhibition": 74}
{"smiles": "O=C(O)C(F)(F)F.O=C(c1ccccc1)N(Cc1ccccc1-c1ccc(CNCCc2ccccc2)cc1)C1CCN(Cc2ccccc2)CC1", "Inhibition": 95}
{"smiles": "Cc1cc(OCCCN2CCCCC2)ccc1NC(=O)COc1ccc(Cl)cc1C(=O)c1cc(Cl)cc(C#N)c1", "Inhibition": 28}
{"smiles": "CC(C)NCc1ccc(-c2ccc(-c3nc4cc(C(F)(F)F)ccc4[nH]3)s2)cc1.O=C(O)C(F)(F)F", "Inhibition": 30}
{"smiles": "CNCCNCc1ccc(-c2ccc(-c3nc4cccc(C)c4[nH]3)cc2)cc1.O=C(O)C(F)(F)F", "Inhibition": 19}
{"smiles": "O=C(Cn1cnc2c(nnn2Cc2ccccc2F)c1=O)Nc1ccc2c(c1)OCCO2", "Inhibition": 0}
{"smiles": "O=C(Nc1cncc(NC(=O)c2ccc(Cl)c(Cl)c2)c1)c1ccc(Cl)c(Cl)c1", "Inhibition": 12}
{"smiles": "O=C(N[C@@H](Cc1ccccc1)C(=O)NC1CCCCC1)c1ccc(O)c(-c2ccc(Cl)c(Cl)c2)c1", "Inhibition": 0}
{"smiles": "CC(C)COc1ccc(Cl)cc1Cc1nc(-c2nc3ccc(N4CCN(C)CC4)nc3[nH]2)cs1.Cl", "Inhibition": 29}
{"smiles": "CN(C)CCOc1cc(O)c2c(c1)OC(C)(C)C=C2c1cccs1", "Inhibition": 29}
{"smiles": "CO/N=C(\\C)c1ccc2c(c1)CCN(CCC1CCC(NC(=O)/C=C/c3ccc(F)cc3)CC1)CC2.Cl", "note": "(stereo not drawn)", "Inhibition": 45}
{"smiles": "CCOc1cc(CC)ccc1C1CCN(CCN2CCC(CNC(=O)c3ccc(-c4ccc(C#N)cc4)cc3)CC2)CC1", "Inhibition": 53}
